PNC assembly inh: High Content Assay for Compounds that inhibit the Assembly of the Perinucleolar Compartment. activity change (PNC), negative = inhibition, % at 10 µM. PC3M PTB-GFP, PNC prevalence imaging, 16 h; hits give low values. hit rate 3.1% among 140,000;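 active = readout at or below -70, meaning at least 70% loss of cells showing the perinucleolar compartment, a nuclear body marking cancer cells; inconclusive = readout between -30 and a set limit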
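Read-out is percentage of cells bearing a perinucleolar compartment, from automated 20x imaging of fixed, Hoechst-stained PC3M PTB-GFP cells. Cells were seeded 4 h, then exposed 16 h to compound (23 nl of library stock) in duplicate plates.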
ALOX12 inhib: qHTS Assay for Inhibitors of 12-hLO (12-human lipoxygenase); purified 12-hLO, xylenol orange hydroperoxide absorbance; Potency, µM (titrated, usually from 57.1 µM), actives largely listed as inhibitors; hit rate 0.12% among 150,000; active = well fitted inhibition curve with a large enough effect; inconclusive = small, poorly fitted or top-dose-only effect; note: nearly all actives have a fitted effect of over 55% in size
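Lipoxygenase turnover measured by absorbance at 573 and 405 nm after Fe-XO development. Human 12hLO 150 nM, arachidonate 40 uM, pH 7.0 Hepes buffer with detergent; 15 min compound preincubation, 30 min reaction.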
ALDH1A1 inh: qHTS Assay for Inhibitors of Aldehyde Dehydrogenase 1 (ALDH1A1). Purified ALDH1A1, NADH fluorescence, propionaldehyde substrate. AID 1030, 2008. Aldehyde dehydrogenase 1A1 (Homo sapiens), P00352. Potency, µM (highest dose often 75.3 µM), usual class: inhibitors. hit rate 7.3% among 220,000
Lamin A splicing: qHTS Assay for Modulators of Lamin A Splicing; AID 1487, 2009; Potency, µM (titrated, usually from 46.1 µM), usual class: inhibitors; hit rate 0.01% among 200,000; HeLa LMNA splicing GFP/RFP minigene ratio, 48 h; active = well fitted inhibition curve with a large enough effect in the signal ratio, with a control signal flat, not every such curve was filed as active; inconclusive = small, poorly fitted or top-dose-only effect, or effect the other way, or a change in a side signal; the % refers to the signal ratio
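Read-out is the ratio of GFP to DsRed2 object intensity, acquired by 488 nm laser-scanning cytometry on HeLa lamin A-EGFP minigene reporter cells. Compound incubation 48 hrs at 37 °C in Opti-MEM with 2% FBS; DMSO 0.5% final.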
HPGD block: qHTS Assay for Inhibitors of HPGD (15-Hydroxyprostaglandin Dehydrogenase); Potency, µM, usual class: inhibitors; 15-hydroxyprostaglandin dehydrogenase [NAD(+)] (Homo sapiens), P15428; AID 894, 2007; hit rate 4.3% among 150,000; purified HPGD, NADH fluorescence kinetic, PGE2 substrate
Target sequence (P15428 whole entry, looked up): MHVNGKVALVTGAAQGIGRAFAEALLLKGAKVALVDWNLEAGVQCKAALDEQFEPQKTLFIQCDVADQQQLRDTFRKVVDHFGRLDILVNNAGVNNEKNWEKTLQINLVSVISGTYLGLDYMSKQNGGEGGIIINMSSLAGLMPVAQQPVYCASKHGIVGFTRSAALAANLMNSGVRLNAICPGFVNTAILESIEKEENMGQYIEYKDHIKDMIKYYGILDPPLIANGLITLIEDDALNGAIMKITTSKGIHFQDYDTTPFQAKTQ
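NADH formation kinetics: reaction with 30 uM PGE2 and 1 mM NAD+ (final), 20 nM enzyme, Tris-HCl pH 8 with Tween 20, after 15 min compound preincubation at room temperature. Fluorescence change, last versus first of five reads.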
Numbers stand for hits; – = inactive; ? = inconclusive; · = no result shown; [ ] = another dose, or the depositor's remark. In the library only some 10% were active in any assay of this set; here they are far more common. Unless noted, calls come from the whole dose curve; as a rule, active = well fitted inhibition curve with a large enough effect (not every such curve was filed as active); inconclusive = small, poorly fitted or top-dose-only effect, or another doubt; inactive = no such curve, though single readings can be large or run the other way.

SMILES	PNC assembly inh	ALOX12 inhib	ALDH1A1 inh	Lamin A splicing	HPGD block
CCc1ccc(C(=O)NC(=S)Nc2ccc3c(c2)OCCO3)cc1	–	14µM	18µM	?	–
CC1(C)OC(=O)N(Cc2ccco2)C1(C)O (configuration not stated)	–	–	18µM	–	–
COCCN(C(=O)COc1ccccc1)c1nnc(-c2cccnc2)s1	–	–	–	–	–
COc1cc(N2CCCC2)c(OC)cc1/C=C(/C#N)c1cccc(F)c1	-89	–	?	–	–
CCOc1ccc(NC(=O)c2cn3c4c(ccc(Cl)c4c2=O)OC(C)C3)cc1 (configuration not stated)	·	·	·	–	·
CCOC(=O)N/N=C(C)/C=C/c1ccco1	–	–	10µM	–	–
Cc1cccc(CCNC(=O)C2CCC(CNc3c(N4CCCC4)c(=O)c3=O)CC2)c1 (configuration not stated)	?	–	?	–	13µM
COc1ccccc1-n1c(SCC(=O)NCc2ccc3c(c2)OCO3)nc2cc([N+](=O)[O-])ccc21	–	–	1.1µM	–	–
CC(=O)c1cc(F)c(N2CCN(C(=O)Cc3ccccc3)CC2)cc1C	–	–	8.9µM	–	22µM
CCOC(=O)c1c(NC(=O)CN(CC)CC)sc2c1CCC2	?	–	–	?	–
O=C(c1ccco1)N1CCN(C2CC(=O)N(c3ccc4c(c3)OCO4)C2=O)CC1 (configuration not stated)	–	–	?	–	–
Cc1cc(OCC(=O)Nc2ccc(F)c(F)c2)nc(C(C)C)n1	–	–	25µM	–	–
O=C(CNc1ccc(F)cc1)c1ccccc1	·	·	13µM	–[9.22 µM]	·
CCOc1ccc(C(=O)NCCS(=O)(=O)N2CCN(c3ccccc3F)CC2)cc1OCC	·	·	·	–	·
COc1ccccc1CCNC(=O)C(=O)NCC(c1ccco1)S(=O)(=O)c1ccccc1 (configuration not stated)	·	·	·	–	·
CCOc1cc(C2Nc3cccc4cccc(c34)N2)ccc1O	–	–	20µM	–	–
Cc1ccc(C2CC(=O)N3CN(c4ccc(Br)cc4)CSC3=C2C#N)o1 (configuration not stated)	–	?	?	?	?
CCOc1cc(NC(=S)Nc2cccc(OC)c2)c(OCC)cc1NC(=O)C1CC1	-106	?	–	–	–
Cc1cc(C)n2nc(CCCO)nc2n1	·	·	–	·	·
O=C(NCCCn1ccnc1)c1cc(-c2ccc3c(c2)OCO3)on1	-91	–	–	–	–
Cc1ccc(CNC(=O)c2ccc(Cn3c(SCc4ccccc4F)nc4cccnc43)cc2)cc1	·	·	·	–	·
CCOC(=O)c1ccc(NC(=O)c2ccc(=O)n(Cc3cccc(C)c3)c2)cc1	·	·	·	–	·
O=C(Oc1ccc(-c2cnc3ccccc3n2)cc1)c1cc([N+](=O)[O-])ccc1Cl	–	–	0.22µM	?	–
O=C(COCc1cc(-c2ccco2)on1)Nc1cccc(Cl)c1Cl	·	·	·	–	·
CC(=O)Nc1ccccc1C(=O)C(=O)Nc1cccc(C(=O)N2CC(C)CC(C)C2)c1 (configuration not stated)	·	·	–	–[9.22 µM]	·
SMILES	PNC assembly inh	ALOX12 inhib	ALDH1A1 inh	Lamin A splicing	HPGD block
COc1cc(/C=N/NC(=O)COc2ccc(Cl)cc2)ccc1OS(=O)(=O)c1ccc(C)cc1	–	–	?	–	–
O=C(COc1c(Br)cc(Br)c2cccnc12)N1CCCCC1	·	·	?	–[9.22 µM]	·
N#Cc1c(-c2cccc(F)c2)cc(-c2ccccc2)nc1Br	–	–	–	–	18µM
Cn1c(COc2ccc(Br)cc2)nnc1SC1CCc2ccccc2C1=O (configuration not stated)	?	–	22µM	?	–
N#Cc1c(SCC(N)=O)nc2c(c1-c1ccc(O)cc1)CCCC2	?	–	7.1µM	–	–
CC(C)c1ccc(C(=O)CSc2ncn[nH]2)cc1	–	–	?	–	31.6µM
O=[N+]([O-])c1ccc2[nH]nc(-c3ccccc3)c2c1	–	–	–	–	14µM
COc1ccc2c(c1)CCN(C(=O)CCl)C2C1C(=O)CCCC1=O (configuration not stated)	–	–	22µM	?	–
Cc1cc(N2CCN(S(=O)(=O)Cc3ccccc3)CC2)n2ncnc2n1	-99	–	–	–	–
COc1cc(C/C=C/c2ccccc2)c(OC)cc1O	·	–	?	·	–
O=C1CC(N2CCCCC2)C(=O)N1c1ccccc1 (configuration not stated)	-100	–	?	–	–
CC1=CC(=O)C2=C(C)C[C@@H]3OC(=O)[C@@H](C)[C@H]3C=C12	·	·	–	·	–
CCCCCCCC/C=C\CCCCCCCC(=O)OCC(CO)OC(=O)CCCCCCC/C=C\CCCCCCCC (configuration not stated)	·	–	–	·	–
Cc1ccc(CNC(=O)N2CCC(CN3CCC(C)CC3)CC2)cc1	·	·	·	–	·
CCCCCCCC/C=C\CCCCCCCC(=O)N[C@@H](CO)Cc1ccc(O)cc1	·	–	–	·	–
O=C(NC(=S)Nc1cccnc1)c1cccs1	·	·	?	–	·
Cn1cc(Cl)c(-c2n[nH]c(=S)n2C2CCCCC2)n1	·	·	–	·	·
Cc1ccc(Nc2ncnc3onc(C)c23)cc1Cl	·	·	·	–	·
COc1cc(C(=O)N(Cc2ccco2)Cc2cc3ccccc3[nH]c2=O)cc(OC)c1OC	–	–	22µM	–	–
CC(Sc1nc2cc([N+](=O)[O-])ccc2n1-c1ccc(F)cc1)C(=O)NCc1ccc2c(c1)OCO2 (configuration not stated)	–	?	1.4µM	–	?
C=CCn1c(SCC(=O)NCCCC(=O)OCC)nc2scc(-c3ccco3)c2c1=O	·	·	?	–	·
C=CCn1c(SCC(=O)N2CCOCC2)nc(O)cc1=O	–	–	–	–	–
CCCC(C1=C(O)CC(C)(C)CC1=O)C1C(=O)CC(C)(C)CC1=O (configuration not stated)	–	–	22µM	–	–
COc1ccc(N2CCCn3c2nc2c3c(=O)n(Cc3ccccc3F)c(=O)n2C)c(OC)c1	–	–	11µM	–	?
O=C(NCC1CCCO1)C1CCC(CNS(=O)(=O)c2ccccc2)CC1 (configuration not stated)	–	–	14µM	–	–
SMILES	PNC assembly inh	ALOX12 inhib	ALDH1A1 inh	Lamin A splicing	HPGD block
CC(=O)N(\C=C/C=C/C=C1\Sc2ccccc2C1=O)c1ccccc1	·	·	18µM	–	·
COC(=O)C1=C(C)NC(=O)NC1c1ccsc1 (configuration not stated)	?	–	–	–	–
Cc1ccc(C(=O)NCc2ccccc2)cc1Br	–	–	?	–	25.1µM
CCOC(=O)C1=C(N)OC2=C(C(=O)CCC2)C1c1sccc1C (configuration not stated)	–	–	–	–	–
CCN(CC(=O)NCCc1ccccc1)S(=O)(=O)c1ccc(Br)cc1	?	–	–	–	–
Cc1nnc(SCC(=O)N(C)C2CCCCC2)s1	·	·	–	–	·
